Source: PubChem BioAssay (NCATS)
Results filed as inconclusive are left out. Activity calls are given as the source filed them. Calls come from the whole dose curve; as a rule, active = well fitted curve in the direction sought with a large enough effect; inconclusive = small, poorly fitted or top-dose-only effect, or another doubt; inactive = no such curve, though single readings can be large; an effect the other way counts as inactive or inconclusive.

Legend:
[1] = target: Glutathione peroxidase 1 (Homo sapiens) (UniProt P07203); assay: Primary qHTS Assay for Inhibitors of Recombinant Selenoprotein Glutathione Peroxidase 1 (GPX1) (AID 1845191); note: nearly all actives have a fitted effect of over 65% in size
How it was run: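 GR-coupled assay: compounds preincubated 30 min at room temperature with GPX1, then reaction started with CHP; final 10 nM GPX1, 1 mM GSH, 0.5 mM CHP, 0.5 mM NADPH, 100 nM GR, 0.01% BSA, pH 7.5 Tris buffer. NADPH fluorescence (340/450 nm) read at 0 and 15 min.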

[2] = target: Phospholipid hydroperoxide glutathione peroxidase GPX4 (Homo sapiens) (UniProt P36969); assay: Primary qHTS Assay for Inhibitors of Recombinant Selenoprotein Glutathione Peroxidase 4 (GPX4) (AID 1845192); note: nearly all actives have a fitted effect of over 65% in size
How it was run: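 GR-coupled assay: recombinant GPX4 preincubated 30 min with compound at room temperature; final 200 nM GPX4, 1 mM GSH, 0.5 mM cumene hydroperoxide, 0.5 mM NADPH, 100 nM GR, 0.01% BSA, pH 7.5 Tris. NADPH fluorescence (340/450 nm) read at 0 and 15 min.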

[3] = Quantitative High-Throughput drug screen in 47 multiple myeloma cell lines against the NCATS MIPE library collection: FR4_PLB cell viability assay (AID 1918924; note: nearly all actives have a fitted effect of over 35% in size; note: potency is the fitted concentration of half-maximal effect)
How it was run: (§1)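 Inhibition of cell viability is measured here. Each line was plated at 500 cells per well, treated with MIPE 4.0 drugs, kept 48 hours at 37C, then assayed for ATP content by CellTiter-Glo luminescence.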

[4] = Quantitative High-Throughput drug screen in 47 multiple myeloma cell lines against the NCATS MIPE library collection: Delta47_JCRB cell viability assay (AID 1918925; note: nearly all actives have a fitted effect of over 45% in size; note: potency is the fitted concentration of half-maximal effect)
How it was run: (§2)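 CellTiter-Glo luminescence (ATP) after 48 h compound exposure, 37C/5% CO2; 500 cells/well; MIPE 4.0 approved/investigational drugs pinned in; DMSO = 100%, media only = 0% viability.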

[5] = Quantitative High-Throughput drug screen in 47 multiple myeloma cell lines against the NCATS MIPE library collection: EJM_DSMZ cell viability assay (AID 1918926; note: nearly all actives have a fitted effect of over 30% in size; note: potency is the fitted concentration of half-maximal effect)
How it was run: as §2

[6] = Quantitative High-Throughput drug screen in 47 multiple myeloma cell lines against the NCATS MIPE library collection: AMO1_DSMZ cell viability assay (AID 1918927; note: nearly all actives have a fitted effect of over 30% in size; note: potency is the fitted concentration of half-maximal effect)
How it was run: as §2

[7] = Quantitative High-Throughput drug screen in 47 multiple myeloma cell lines against the NCATS MIPE library collection: ARP1_JJKsccF8 cell viability assay (AID 1918928; note: nearly all actives have a fitted effect of over 40% in size; note: potency is the fitted concentration of half-maximal effect)
How it was run: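 ATP readout (CellTiter-Glo), 48 h drug incubation, 37 °C/5% CO2, 500 cells per well; normalisation to DMSO (100%) and media-only (0%) controls.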

[8] = Quantitative High-Throughput drug screen in 47 multiple myeloma cell lines against the NCATS MIPE library collection: ARD_JJKsccE7 cell viability assay (AID 1918929; note: potency is the fitted concentration of half-maximal effect)
How it was run: as §2

[9] = Quantitative High-Throughput drug screen in 47 multiple myeloma cell lines against the NCATS MIPE library collection: Karpas620_DSMZ cell viability assay (AID 1918959); note: nearly all actives have a fitted effect of over 30% in size; note: potency is the fitted concentration of half-maximal effect
How it was run: as §1

[10] = target: Luciferin 4-monooxygenase (Photinus pyralis) (UniProt P08659); assay: Primary firefly luciferase (FLuc) qHTS assay for identification of artifact compounds. (AID 1845220); conditions: outcome: dose series up to 54.1 µM; note: nearly all actives have a fitted effect of over 60% in size
How it was run: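 Enzymatic FLuc inhibition assay: compounds pre-exposed to luciferin/ATP (10 uM each) for 15 min, then purified P. pyralis enzyme at 10 nM added. Read-out: luminescence at 5 min.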

[11] = tested on: Nanoluciferase (engineered Oplophorus gracilirostris luciferase); assay: Primary Nanoluciferase (NLuc) qHTS assay for identification of artifact compounds. (AID 1845222);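 note: NLuc secreted into diluted conditioned medium of S16 cells; series mostly up to about 54 µM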
How it was run: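 S16 cell supernatant NLuc, 1:55; cpds qHTS; 15 min RT dark; Nano-Glo substrate 1:100, 5 min; luminescence; Hill fit of % inhibition.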

[12] = Primary redox qHTS assay for identification of artifact compounds. (AID 1845223)
How it was run: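 Amplex Red (25 uM) and HRP (250 mU/mL) in HBSS, with compounds for 15 min, then 250 uM DTT for 30 min, room temperature, dark. Fluorescence 525/598 nm read; normalized to DMSO and 10 uM DA3003; Hill fit.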

Measured: Potency

Phospholipid hydroperoxide glutathione peroxidase GPX4 (Homo sapiens), sequence (P36969 whole entry, looked up): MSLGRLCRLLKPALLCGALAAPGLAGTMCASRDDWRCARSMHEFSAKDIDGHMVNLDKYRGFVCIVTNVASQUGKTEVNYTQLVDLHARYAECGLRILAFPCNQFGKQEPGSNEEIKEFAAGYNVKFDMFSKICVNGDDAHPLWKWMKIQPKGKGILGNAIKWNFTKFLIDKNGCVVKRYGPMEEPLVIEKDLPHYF
Glutathione peroxidase 1 (Homo sapiens), sequence (P07203 whole entry, looked up): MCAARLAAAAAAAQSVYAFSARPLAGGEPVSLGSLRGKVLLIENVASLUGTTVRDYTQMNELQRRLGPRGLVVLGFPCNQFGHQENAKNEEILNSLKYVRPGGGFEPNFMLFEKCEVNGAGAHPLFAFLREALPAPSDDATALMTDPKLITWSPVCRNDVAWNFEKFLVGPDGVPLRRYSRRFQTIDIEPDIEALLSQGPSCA

CCOCC(O)COc1ccc(NC(=O)CC[S+](C)C)cc1 (stereo not drawn)
not listed: [10] | [11] | [12]
inactive: all other assays above

C#CCN[C@@H]1CCc2ccccc21
not listed: [5] | [10] | [11] | [12]
inactive: all other assays above

CCn1cc(C(=O)O)c(=O)c2cc(F)c(N3CCN(C)CC3)cc21
active: [8] 0.0132 µM
inactive: [1] | [2] | [3] | [4] | [5] | [9]

COC(=O)Nc1nc2ccc(Sc3ccccc3)cc2[nH]1
inactive: [1] | [2]
active: [3] 0.935 µM | [4] 1.05 µM | [5] 16.6 µM | [6] 0.833 µM | [7] 1.18 µM | [8] 1.32 µM

C1CCC(C(CC2CCCCN2)C2CCCCC2)CC1 (stereo not drawn)
active: [3] 11.8 µM | [4] 13.2 µM | [5] 26.4 µM | [6] 18.7 µM | [7] 23.5 µM | [8] 26.4 µM | [9] 14.8 µM
inactive: [1] | [2]

O=S(=O)(O)CCS
inactive: [1] | [2] | [3] | [4] | [5] | [7] | [9]

Cc1cc(NS(=O)(=O)c2ccc(N)cc2)no1
not listed: [10] | [11] | [12]
inactive: all other assays above

COc1cc(NS(=O)(=O)c2ccc(N)cc2)nc(OC)n1
not listed: [10] | [11] | [12]
inactive: all other assays above

CN1CCN(c2c(F)cc3c(=O)c(C(=O)O)cn(CCF)c3c2F)CC1
not listed: [10] | [11] | [12]
inactive: all other assays above

CCN(C)C(=O)Oc1cccc([C@H](C)N(C)C)c1
inactive: [1] | [2] | [3] | [4] | [5] | [7]
active: [9] 0.0332 µM

Nc1nc(N)nc(-c2cc(Cl)ccc2Cl)n1
inactive: [1] | [2] | [3] | [4] | [5] | [7]

O=C(O)c1cc(=O)[nH]c(=O)[nH]1
not listed: [7] | [10] | [11] | [12]
inactive: all other assays above

CN(Cc1cc(Br)cc(Br)c1N)C1CCCCC1
not listed: [5] | [10] | [11] | [12]
inactive: all other assays above

Cc1cccc(N(C)C(=S)Oc2ccc3ccccc3c2)c1
active: [8] 20.9 µM
not listed: [6] | [10] | [11] | [12]
inactive: all other assays above

O=c1cc(O)c(Cl)c[nH]1
inactive: [1] | [2] | [3] | [4] | [7]
active: [6] 2.64 µM | [8] 7.43 µM

CCCN[C@H]1CCc2nc(N)sc2C1
inactive: [1] | [2] | [3] | [4] | [5]

Cn1c(=O)c2c(ncn2CC(O)CO)n(C)c1=O (stereo not drawn)
not listed: [8] | [10] | [11] | [12]
inactive: all other assays above

CCCCc1oc2ccc(NS(C)(=O)=O)cc2c1C(=O)c1ccc(OCCCN(CCCC)CCCC)cc1
active: [4] 11.8 µM | [5] 16.6 µM | [6] 9.35 µM | [7] 16.6 µM | [8] 16.6 µM | [9] 20.9 µM
inactive: [1] | [2] | [10] | [11] | [12]

CCOC(=O)c1ccc(OC(=O)CCCCCN=C(N)N)cc1
not listed: [10] | [11] | [12]
inactive: all other assays above

COc1nc(N)nc2c1ncn2[C@@H]1O[C@H](CO)[C@@H](O)[C@@H]1O
inactive: [1] | [2] | [3] | [4] | [6] | [7] | [9]

O=C(O)CSCC(=O)NC1CCSC1=O (stereo not drawn)
not listed: [6] | [10] | [11] | [12]
inactive: all other assays above

C[C@@H]1C[C@H]2[C@@H]3CCC4=CC(=O)C=C[C@]4(C)[C@@]3(Cl)[C@@H](O)C[C@]2(C)[C@@]1(OC(=O)c1ccco1)C(=O)CCl
active: [3] 26.4 µM | [4] 2.96 µM | [5] 4.69 µM | [6] 1.48 µM | [9] 16.6 µM
inactive: [1] | [2]

CCCc1cc(C(N)=S)ccn1
not listed: [10] | [11] | [12]
inactive: all other assays above
